TMEM16A inh: TMEM16A chloride channel inhibitors, primary screen, cell-based, HTS | Anoctamin-1 (Mus musculus), Q8BHY3 | HEK293 TMEM16A/YFP iodide influx fluorescence, ionomycin | normalized B-score (activity score, 25-100; higher = stronger inhibition) at 10 µM | 1.2% of 310,000 active;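 active = ratio plate-corrected score three or more library SD toward inhibition, starting fluorescence score within five deviations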;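 note: score derived from kinetic fluorescence span divided by baseline fluorescence per well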
CHT inh: inhibitors of human choline transporter CHT; 0.86% of 310,000 active; B-score at 10 µM; High affinity choline transporter 1 (Homo sapiens), Q9GZV3; CHT-expressing cells, membrane potential dye, choline response; active compounds read low;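 active = B-score over 3 SD under the library average, and starting fluorescence ratio not unusually high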;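 note: choline stimulus applied at its EC90 after an EC20 pre-addition; B-score computed on integrated fluorescence ratio after choline addition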
CHT allo act: CHT positive allosteric modulators, primary screen, cell-based, membrane potential dye, choline EC20 | High affinity choline transporter 1 (Homo sapiens), Q9GZV3 | CHT-expressing cells; active compounds read high; LV-AA mutant CHT in HEK293 cells | B-score at 10 µM | 0.49% of 310,000 active | AID 488977, 2010;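 active = initial fluorescence not abnormally high and integrated response B-score, plate-corrected, over 3 SD above library mean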
ANO1 activ: TMEM16A chloride channel activators or potentiators, primary screen, cell-based, HTS; HEK293 TMEM16A/YFP-H148Q/I152L, iodide quench fluorescence; active compounds read low; B-score at 10 µM; 0.3% of 340,000 active; AID 623877, 2012;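 active = fluorescence-ratio B-score plate-corrected deviation score at least 3 library SD below zero, with starting fluorescence score within 5 deviations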;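 note: channel opened by trigger with iodide after compound preincubation; score built on the fluorescence ratio of max minus min over baseline; more negative score means more quench and so TMEM16A activation or potentiation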
CHT inh conf: CHT inhibitors, confirmation, cell-based, membrane potential dye, duplicate; CHT-expressing cells, choline membrane potential dye; LV-to-AA substituted CHT, HEK293 cells; CHT activity remaining % of control (active compounds read low), % at 10 µM; shares compounds with CHT inh; AID 493221, 2011; 70% of 2,400 active;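 active = choline transporter activity left, mean of duplicates at 10 µM, below buffer-only control mean minus 3 SD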;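 note: depolarization triggered by choline at its EC90 following an EC20 pre-addition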
HEK293 CHT ctr: membrane potential effects in parental HEK293, counter-screen for CHT inhibitor project, cell-based, membrane potential dye. shares compounds with CHT inh. membrane potential ratio readout (active if shifted either direction beyond buffer ±3SD; no single direction) at 10 µM. 4% of 2,400 active. AID 493222, 2011. choline response; active = decrease or increase beyond buffer ±3SD;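 note: parental cells lack the transporter so any hit is non-specific; ratio is peak minus trough fluorescence over baseline after EC90 choline challenge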
Hits are given with their value. Shown are actives, neighbours in structure and some others; about 2.4% of the full set was active somewhere.

For CSCCNC(=O)c1ccc(OC2CCN(CCc3ccccc3)CC2)cc1 the results were TMEM16A inh inactive, CHT inh -5.2, CHT allo act inactive, ANO1 activ inactive, CHT inh conf 46% and HEK293 CHT ctr 4.8.
`O=C(Nc1nnc(C2CC2)s1)c1cccnc1Oc1ccc(Cl)cc1` gave TMEM16A inh inactive, CHT inh inactive, CHT allo act inactive and ANO1 activ inactive.
Screening CC1Cc2ccccc2N1C(=O)c1cc2cccnc2n(C)c1=O (stereo not given) returned TMEM16A inh inactive, CHT inh inactive, CHT allo act inactive and ANO1 activ inactive.
For O=C(NN1C(=O)/C(=C/c2ccc(O)c(O)c2)SC1=S)c1ccccc1 the results were TMEM16A inh inactive, CHT inh inactive, CHT allo act inactive and ANO1 activ inactive.
CCn1c(-c2cc(-c3cccc(OC)c3)nc3ccccc23)n[nH]c1=S was read as TMEM16A inh inactive, CHT inh inactive, CHT allo act inactive and ANO1 activ inactive.
Screening CN(Cc1ccccc1)C(=O)COC(=O)COc1ccc(C#N)cc1 returned TMEM16A inh inactive, CHT inh -5.3, CHT allo act inactive, ANO1 activ inactive, CHT inh conf 65% and HEK293 CHT ctr inactive.
Screening O=C(Nc1cc([N+](=O)[O-])ccc1O)c1cccc([N+](=O)[O-])c1 returned TMEM16A inh inactive, CHT inh -5.4, CHT allo act inactive, ANO1 activ inactive, CHT inh conf 10% and HEK293 CHT ctr inactive.
`CCCCCCn1c(CN2CCN(C(=O)c3ccco3)CC2)nc2c1c(=O)n(C)c(=O)n2C` gave TMEM16A inh inactive, CHT inh inactive, CHT allo act inactive and ANO1 activ inactive.
`COc1nc(Nc2ccc(O)cc2)nc(OC(C(F)(F)F)C(F)(F)F)n1` gave TMEM16A inh inactive, CHT inh inactive, CHT allo act inactive and ANO1 activ inactive.
`O=C(Nc1ccc(Br)cc1Cl)Nn1cnnc1` gave TMEM16A inh inactive, CHT inh -5, CHT allo act inactive, ANO1 activ inactive, CHT inh conf 65% and HEK293 CHT ctr inactive.
Screening O=C(COC(=O)CCN=C1NS(=O)(=O)c2ccccc21)NNC(=O)c1ccc(Cl)cc1 returned ANO1 activ inactive.
NC(=O)CSc1ccc(S(=O)(=O)N2CCCCC2)cn1 was read as ANO1 activ inactive.
For CC(C)(C)c1nc2cc(Cl)c([N+](=O)[O-])cc2o1 the results were TMEM16A inh 100, CHT inh -14, CHT allo act inactive, ANO1 activ inactive, CHT inh conf inactive and HEK293 CHT ctr inactive.
CCc1ccc(NCc2nc(-c3ccccc3)no2)cc1 was read as TMEM16A inh inactive, CHT inh -5.7, CHT allo act inactive, ANO1 activ inactive, CHT inh conf 58% and HEK293 CHT ctr inactive.
For Cn1c(-c2ccc(F)cc2)cnc1NCc1ccccc1 the results were TMEM16A inh inactive, CHT inh -5, CHT allo act inactive, CHT inh conf inactive and HEK293 CHT ctr inactive.
For Cc1ccc2c(COC(=O)c3ccccc3F)cc(=O)oc2c1 the results were TMEM16A inh inactive, CHT inh inactive, CHT allo act inactive and ANO1 activ inactive.
